The record followed here is PubChem BioAssay AID463173 (ICCB-Longwood Screening Facility, Harvard Medical School, 2010).

Each structure is given as a SMILES string. Hit rate of the full screen: of about 52,000 compounds, about 1,700 (3.3%) were called active. Rule as the data show it: active = survival mostly below about 52% (no sharp cut-off); inactive = mostly above about 56%. The full list was thinned out, with actives kept by preference.

The subject of this test is Wild type. Description: S. aureus survival, RN4220 and DeltatarO strains – OD600, teichoic acid synthesis inhibitors, primary screen (AID 463173). The conditions noted are these: S. aureus RN4220 wild type/DeltatarO growth, OD600, 18 h, stronger effect = lower value, screened at 18.75 µg/mL (by protocol).
Regarding `CC1=C(C#N)c2nc(N)c(C#N)c(C)c2/C1=C\c1cccnc1`, the survival was 83% (inactive). The figure for `CC(=O)Nc1c(C)nn(-c2ccccc2)c1N1CCC(C(=O)NCc2cccc(F)c2)CC1` is 1% (active). The value for `Cc1nnc(N2C(=O)c3oc4ccccc4c(=O)c3C2c2ccc(F)cc2)s1` (centres undefined) was 79% (inactive).

Consider `Cc1cccc(C(=O)n2nc(-c3cccnc3)nc2NCc2ccccc2)c1`, for which the survival is 106% (inactive). The figure for `O=C(c1cccn1-c1nnc(N2CCCCC2)s1)N1CCN(c2ccccc2)CC1` is -3% (active); for `Cc1nc(N2CCOCC2)c2c(C(=O)N3CCN(c4cccc(C(F)(F)F)c4)CC3)c(C)oc2n1` it is 79% (inactive); for `COC(=O)c1ccc(C2c3c(-c4ccc(Br)cc4)n[nH]c3C(=O)N2c2ccc(Cl)cc2)cc1` (centres undefined) it is 75% (inactive). The figure for `CCCCN(CC)C(=O)c1cc2c(=O)n3cccc(C)c3nc2s1` is 77% (inactive); for `COc1cc(C2C(=O)N(C3CCCCC3)CC(=O)N2CCC2=CCCCC2)ccc1OC(C)C` (centres undefined) it is 135% (inactive); for `Cc1ccc(NC(=O)c2cnn3c(C(F)F)cc(-c4ccccc4)nc23)cc1F` it is 86% (inactive). The value for `CCOC(=O)c1c(C)n(-c2ccccc2)c2ccc(OC(=O)c3cccc(Cl)c3)cc12` was 78% (inactive); that for `COc1cc2ncc3c(-c4ccccc4)nn(CC(=O)NC4CCCCC4)c3c2cc1OC` was 79% (inactive). As for `CCC(C(=O)Nc1cc(F)ccc1F)n1nc(-c2cc(C)ccc2C)ccc1=O` (centres undefined), the survival is 75% (inactive). The value for `CCc1ccccc1NC(=O)COC(=O)c1cn(CC)c2nc(C)ccc2c1=O` was 83% (inactive). On to `Oc1ccc(NCc2ccc(OCc3ccccc3)cc2)cc1`, for which the survival is 87% (inactive). On to `Fc1cc(Br)ccc1Nc1c2c(nc3nc(-c4cccs4)nn13)CCCC2`, for which the survival is 0% (active). Consider `Cc1cc(C)c(-c2n[nH]c3c2C(c2ccccc2F)N(CCO)C3=O)c(O)c1` (centres undefined), for which the survival is 83% (inactive). Regarding `COCCCN1C(=O)c2[nH]nc(-c3cc(C)ccc3O)c2C1c1ccc(F)cc1` (centres undefined), the survival is 92% (inactive). The figure for `O=C(c1ccccc1Cl)n1cc(Cl)cn1` is 100% (inactive). The figure for `COc1cc2[nH]c(=O)n(CCCC(=O)NCc3ccc(Cl)cc3)c(=O)c2cc1OC` is 90% (inactive); for `Cc1cn(C)c(CC(=O)N2CCN(c3ccc(F)cc3)CC2)c1C(=O)O` it is 133% (inactive); for `CC(=O)c1c(C)oc2ccc(NS(=O)(=O)c3ccc(C(C)C)cc3)cc12` it is 86% (inactive). The value for `CCc1nc2nc(C)cc(Nc3ccc(OC)cc3OC)n2n1` was 75% (inactive); that for `COc1ccc(-c2cc(C(F)(F)F)nc(NCc3ccc(F)cc3)n2)cc1` was -5% (active); that for `CCCOC(=O)c1ccc(Nc2nc3ccccc3nc2-n2nc(C)cc2C)cc1` was 32% (inactive). Consider `O=C(CSc1nccn1Cc1ccccc1)Nc1ccc2c(c1)OCO2`, for which the survival was 138% (inactive). The figure for `Cc1cccc(NC(=O)CSc2nc3ccccc3nc2N2CCOCC2)c1C` is 65% (inactive); for `CCc1ccccc1N(C)C(=O)c1cnc(N2CCOCC2)c2ccccc12` it is 65% (inactive); for `CCSc1nsc(NC(=O)Nc2cccc(F)c2)n1` it is 0% (active).

For the compound `Cc1ccc(N(C)S(=O)(=O)c2nnc(NC(=O)CC(C)C)s2)cc1`, the survival is 87% (inactive). The figure for `CCCCN(CCCC)CCNC(=O)c1cn(CC)c2ccc(S(=O)(=O)N3CCc4ccccc4C3)cc2c1=O` is 84% (inactive); for `Nc1nc(Nc2ccccc2F)sc1C(=O)c1ccc(Cl)cc1` it is -7% (active); for `COc1cc(CNc2ccc3[nH]c(=O)[nH]c3c2)cc(Br)c1OCc1ccc(F)cc1` it is 117% (inactive). The figure for `C=Cc1ccc(Cn2c(C(=O)O)c(CNCc3ccc(F)cc3)c3ccc(C)cc32)cc1` is 68% (inactive); for `CCOc1ccc(CN2CCC(C(=O)NCC3CCCO3)CC2)cc1OC` (centres undefined) it is 99% (inactive). The value for `CCCc1ccc(OCc2ccc(C(=O)Nc3ccccc3C(=O)OC)o2)cc1` was 3% (active); that for `COc1ccc2c(c1)c1c(c(=O)n(Cc3ccccc3)c(=O)n1Cc1ccccc1)n2C` was -3% (active). For `COc1ccc(NC(=O)C(C)N2Cc3ccccc3C2=O)cc1OC` (centres undefined), the survival was 75% (inactive). The value for `Cc1cccc(Cc2c(C)nc3c(-c4ccccc4)c(C)[nH]n3c2=O)c1` was 4% (active). The value for `Cc1cccc(OC(=O)c2snnc2C)c1C` was 80% (inactive). As to `CCc1ccc(Nc2nnc(-c3cc4cc(OC)ccc4oc3=O)s2)cc1`, the survival is 138% (inactive). Regarding `COc1ccc(-n2c(C)nc3c(cnn3-c3ccc(C)c(C)c3)c2=O)cc1Cl`, the survival was 118% (inactive).

Take `CCc1ccc(-c2cn3c(n2)SCC3)cc1`: the survival was 111% (inactive). The figure for `Cc1ccc(/C=C/c2nc3ccccc3n2S(=O)(=O)c2ccc(Br)cc2)cc1` is 70% (inactive). The figure for `Cc1ccc2oc(C(=O)Nc3nc(-c4ccc(F)cc4)ns3)c(C)c2c1` is 87% (inactive); for `CCc1ccccc1NC(=O)N1CCN(C(=O)c2nsc3ccccc23)CC1` it is -1% (active); for `Cc1nc2ccn(Cc3cccs3)c(=O)c2cc1C(=O)NCc1ccc(Br)cc1` it is 82% (inactive). The figure for `Cc1ccc(S(=O)(=O)C(CNC(=O)c2ccc(C(F)(F)F)cc2)c2ccco2)cc1` (centres undefined) is 134% (inactive).

Consider `CCc1ccc(-c2cc(C)no2)cc1S(=O)(=O)NCc1ccco1`, for which the survival was 76% (inactive). The figure for `CCOC(=O)c1cnc2ccc(C(=O)OC)cc2c1Nc1ccccc1CC` is -1% (active); for `COc1cccc(NC(=O)C2CC(=O)N(c3ccc(Br)cc3)C2)c1` (centres undefined) it is 63% (inactive). The figure for `COc1cccc(-c2noc(COc3cccc(C)c3C)n2)c1` is 85% (inactive). The value for `CC1CCN(S(=O)(=O)c2ccc3c(c2)c(=O)c(C(=O)N2CCN(c4cccc(Cl)c4)CC2)cn3C)CC1` was 94% (inactive).

For `COCCCNS(=O)(=O)c1cc(-c2onc(C)c2C)ccc1OC`, the survival is 111% (inactive). The value for `Cc1ccc(NCc2cccn2-c2nnc(N3CCC(C(=O)NC(C)C)CC3)s2)cc1` was 121% (inactive); that for `Cc1cccc(NC(=O)CN2C(=O)COc3ccc(S(=O)(=O)N4CCC(C)CC4)cc32)c1C` was 101% (inactive); that for `O=S(=O)(Cc1ccccc1)N1CCC(c2nc(-c3cccs3)no2)CC1` was 110% (inactive). The figure for `Cc1ccc(S(=O)(=O)C2(C(=O)Nc3ccc(Cl)c(C(F)(F)F)c3)CC2)cc1` is 41% (active); for `Cc1ccc(-c2cc(C(=O)Oc3ccccc3)c3cc(C)ccc3n2)cc1` it is 65% (inactive); for `O=C(CN1CCCN(Cc2ccc(F)cc2)S1(=O)=O)NCc1ccccc1Cl` it is 78% (inactive). The value for `Cc1c(C(=O)NCc2ccccc2Br)oc2c1-c1[nH]ncc1CC2` was 82% (inactive); that for `CCS(=O)(=O)N1CC(=O)N(c2cccc(C)c2C)C(C)(C(=O)NC2CCCCC2)C1` (centres undefined) was 89% (inactive); that for `CCc1ccc(NC(=O)C(CC)n2c(=O)c(C(F)(F)F)nc3ccccc32)cc1` (centres undefined) was 81% (inactive).

With `Cc1ccccc1NC(=O)CC1COc2ccccc2O1` (centres undefined), the survival was 111% (inactive). The value for `COc1ccc(NC(=O)C2CCN(S(=O)(=O)c3c(C)noc3/C=C/c3ccco3)CC2)cc1` was 128% (inactive); that for `CN(C)CCN(Cc1ccccc1)S(=O)(=O)c1ccc2[nH]c(=O)ccc2c1` was 76% (inactive). With `COc1ccc(-n2cc(C(=O)N(C)c3cc(C)ccc3OC)c3ccccc3c2=O)cc1`, the survival is 114% (inactive). `Cc1ccc(CNC(=O)c2ccc3c(c2)CCN3S(=O)(=O)c2ccccc2)cc1`: the survival was 84% (inactive).

Consider `Cc1ccc(-c2cc(C(=O)Oc3ccccc3)c3cccc(C)c3n2)cc1`, for which the survival is 13% (active). The value for `CCOC(=O)c1c(C)c(-c2ccccc2)n(CC(=O)Nc2ccc(OCC)cc2)c1C` was 82% (inactive). The figure for `Cc1cc(C)cc(NC(=O)Cn2c(-c3cncs3)nc3ccccc32)c1` is 63% (inactive); for `CCOc1ccc(Nc2c(S(=O)(=O)c3ccccc3)cnc3ccc(F)cc23)cc1` it is 61% (inactive); for `CCCCOc1ccc(C2=NC(c3ccncc3)=Nc3ccc(OCC)cc3N2)cc1` it is 90% (inactive). The value for `CCCCNC(=O)C1CCN(S(=O)(=O)c2ccc3c(ccn3CC)c2)CC1` was 124% (inactive); that for `O=C(COc1ccccc1Cl)OCc1cc(=O)n2nc(C3CCCCC3)sc2n1` was 71% (inactive). On to `COc1cc(Cn2c(=O)oc3ccc(C)cc32)ccc1OCCC(C)C`, for which the survival is -7% (active). The figure for `COc1ccc(NC(=O)NC2COc3ccccc3C2)c(OC)c1` (centres undefined) is 88% (inactive). Turning to `CCOC(=O)c1c(NC(=O)c2ccc(S(=O)(=O)N(CC)CC)cc2)sc2c1CCCCC2`, the survival was 80% (inactive). The figure for `O=S(=O)(c1ccccc1)n1nc(-c2ccccc2)nc1NCc1ccc(Cl)cc1` is 73% (inactive); for `COc1cccc(-n2c(SCC(=O)Nc3cc(C)ccc3C)nc3c(oc4ccccc43)c2=O)c1` it is 96% (inactive); for `CSc1cccc(NS(=O)(=O)c2cn(C)c(C)n2)c1` it is 59% (inactive). The value for `Cc1[nH]n2c(=O)cc(-c3ccc(Cl)cc3)nc2c1-c1ccccc1` was -17% (active); that for `COc1ccc(-c2cn3c(n2)sc2cc(C(=O)NCCCN4CCCCC4)ccc23)cc1` was 81% (inactive); that for `Cc1ccc(C)c(Nc2nc3nonc3nc2Nc2cccc(C)c2C)c1` was 4% (active). For the compound `Cc1cccc(C(=O)Nc2ccc(-c3nc4cc(C(C)C)ccc4o3)cc2)c1`, the survival was 47% (inactive). Consider `COc1cc(Nc2nc(-c3ccc(OC)c(OC)c3)nc3ccccc23)cc(OC)c1`, for which the survival is 0% (active). Turning to `CCN(c1ccccc1)S(=O)(=O)c1ccc(NC(=O)c2nc(SC(C)C)ncc2Cl)cc1`, the survival is 81% (inactive). For `COc1ccccc1C(=O)Nc1c(C(=O)Nc2ccccc2F)oc2ccccc12`, the survival is 2% (active). The figure for `COc1ccc2c(c1)N(C)/C(=C1/SC(=S)N(C)C1=O)S2` is 122% (inactive).
